Results taken from PubChem BioAssay (NCI).
The panel holds about 83,000 compounds, 20% with a hit somewhere; the sample as a whole holds those more often.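 The test compound was applied at a single concentration to cells in 96-well plates for 48 hours, and percent growth was recorded.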 Activity calls are given as the source filed them. The calls were made as follows: active = growth percent below 10; inactive = the rest.

Key:
Test in all cases: NCI-60 one-dose screen, 48 h (100 = growth as untreated, 0 = no growth, -100 = all killed)
Conditions in all cases: 10 µM
BT-549 breast = tested on: BT-549 breast
MDA-MB-435 melanoma = tested on: MDA-MB-435 melanoma
SW-620 colon = tested on: SW-620 colon
MCF7 breast = tested on: MCF7 breast
HCT-116 colon = tested on: HCT-116 colon
HCC-2998 colon = tested on: HCC-2998 colon
KM12 colon = tested on: KM12 colon

Measured: growth

Nc1nc(N=Nc2ccc(O)cc2)cc(=O)[nH]1
inactive: BT-549 breast 95.5% | MDA-MB-435 melanoma 98.3% | SW-620 colon 104% | MCF7 breast 101% | HCT-116 colon 112% | HCC-2998 colon 106% | KM12 colon 111%

CCN(CC)CCN1CC(=O)Nc2cc(Cl)ccc21
inactive: BT-549 breast 107% | MDA-MB-435 melanoma 98.8% | SW-620 colon 86.4% | MCF7 breast 104% | HCT-116 colon 102% | HCC-2998 colon 102% | KM12 colon 103%

COC(=O)C1(C)Cc2cc(OC(C)=O)c(OC(C)=O)cc2N1 (configuration not stated)
inactive: BT-549 breast 98.8% | MDA-MB-435 melanoma 73.9% | SW-620 colon 58.6% | MCF7 breast 51.7% | HCT-116 colon 35.1% | HCC-2998 colon 112% | KM12 colon 85.9%

Nc1c(C(=O)Nc2cccc(Br)c2)sc2nc3c(cc12)C(O)CCC3 (configuration not stated)
active: MDA-MB-435 melanoma -42.1%
inactive: BT-549 breast 45.2% | SW-620 colon 36.4% | MCF7 breast 21% | HCT-116 colon 16.4% | HCC-2998 colon 31.5% | KM12 colon 22.8%

COc1cc(-c2cc(/C=C3\C(=O)Nc4cc(Cl)ccc43)[nH]n2)cc(OC)c1OC
inactive: BT-549 breast 47.6% | SW-620 colon 41.4% | HCT-116 colon 14.2% | HCC-2998 colon 70%
active: MDA-MB-435 melanoma -0.685% | MCF7 breast -4.15% | KM12 colon 9.09%

CCCN(CCC)CCC(O)c1cc2c(c3ccccc13)CCCC2 (configuration not stated)
inactive: BT-549 breast 92.5% | MDA-MB-435 melanoma 97.7% | SW-620 colon 94.1% | MCF7 breast 82.4% | HCT-116 colon 70.3% | HCC-2998 colon 87.6% | KM12 colon 101%

ClCCOCCn1cnc2c(Cl)nc(Cl)nc21
inactive: BT-549 breast 102% | MDA-MB-435 melanoma 80.7% | SW-620 colon 47.6% | MCF7 breast 55.9% | KM12 colon 92.5%
active: HCT-116 colon -13.6% | HCC-2998 colon -90.2%

NC(=O)CC1(c2ccccc2)CCCCC1
inactive: BT-549 breast 102% | MDA-MB-435 melanoma 109% | SW-620 colon 108% | MCF7 breast 96.4% | HCT-116 colon 95.6% | HCC-2998 colon 102% | KM12 colon 101%

CC(=O)c1nc2ccccc2n1CCNC(N)=O
active: MDA-MB-435 melanoma -13.7%
inactive: BT-549 breast 74.4% | SW-620 colon 57.6% | MCF7 breast 52.4% | HCT-116 colon 37.2% | HCC-2998 colon 95.8% | KM12 colon 66.4%

O=C(Nc1ccncc1)C(=O)c1cn(S(=O)(=O)c2ccc(F)cc2)c2ccccc12
inactive: BT-549 breast 36.9% | SW-620 colon 12% | MCF7 breast 12.6% | HCT-116 colon 11.6% | HCC-2998 colon 61.6% | KM12 colon 18.1%
active: MDA-MB-435 melanoma -20.3%

NC(=O)SCC(=O)Nc1ccc(S(N)(=O)=O)cc1
inactive: BT-549 breast 111% | MDA-MB-435 melanoma 106% | SW-620 colon 99.2% | MCF7 breast 104% | HCT-116 colon 109% | HCC-2998 colon 102% | KM12 colon 101%

Cc1ccc(NC(=O)CSc2nc3ccccc3c(=O)n2CCc2ccccc2)c(C(=O)O)c1
inactive: BT-549 breast 96.8% | MDA-MB-435 melanoma 97.3% | SW-620 colon 109% | MCF7 breast 93.8% | HCT-116 colon 92.7% | HCC-2998 colon 113% | KM12 colon 110%

Cc1ccc(Nc2cc(C)nc(NCCCNc3ccnc4cc(Cl)ccc34)n2)cc1
active: BT-549 breast -85.5% | MDA-MB-435 melanoma -90% | SW-620 colon -84.3% | MCF7 breast -95% | HCT-116 colon -100% | HCC-2998 colon -86.3% | KM12 colon -49.8%

COc1ccc(-c2cc(/C=C/C(=O)c3cc(OC)c(OC)c(OC)c3)[nH]n2)cc1OC
inactive: BT-549 breast 24%
active: MDA-MB-435 melanoma 4.69% | SW-620 colon -65.6% | MCF7 breast -9.93% | HCT-116 colon -46.5% | HCC-2998 colon -75.7% | KM12 colon -61.6%

Nc1c(C(=O)Nc2cccc3ccccc23)sc2nc3c(cc12)C(=O)CCC3
inactive: BT-549 breast 57% | SW-620 colon 21.3% | MCF7 breast 13.6% | HCT-116 colon 17.5% | HCC-2998 colon 11.9% | KM12 colon 25.9%
active: MDA-MB-435 melanoma -37.3%

Cn1c([N+](=O)[O-])cnc1/C=C1\Oc2ccccc2C1=O
active: BT-549 breast -28.6% | MDA-MB-435 melanoma -86.8% | SW-620 colon -36.3% | MCF7 breast 1.82% | HCT-116 colon 1.88% | HCC-2998 colon -73.6% | KM12 colon -17.4%

NC(=S)N=Nc1c(O)c2ccccc2c2ccccc12
inactive: BT-549 breast 49.5% | SW-620 colon 47% | MCF7 breast 24.5% | HCT-116 colon 32% | HCC-2998 colon 98.6% | KM12 colon 92%
active: MDA-MB-435 melanoma -85.5%

COc1ccc(-c2cc(/C=C3\C(=O)Nc4ccc(Cl)cc43)[nH]n2)cc1OC
inactive: BT-549 breast 99.7% | MDA-MB-435 melanoma 91.5% | SW-620 colon 97.1% | MCF7 breast 63.1% | HCT-116 colon 73.2% | HCC-2998 colon 103% | KM12 colon 29.3%

Clc1cccc(-c2nc(-c3cccs3)no2)c1
inactive: BT-549 breast 111% | MDA-MB-435 melanoma 111% | SW-620 colon 106% | MCF7 breast 36.8% | HCT-116 colon 92.4% | HCC-2998 colon 32.9% | KM12 colon 92.4%

CN(C)N=Nc1nn(C(=O)Nc2ccc(Cc3ccccc3)cc2)c2ccccc12
inactive: BT-549 breast 75% | MDA-MB-435 melanoma 48.5% | SW-620 colon 34.4% | MCF7 breast 21.1% | HCT-116 colon 62.1% | HCC-2998 colon 10.1% | KM12 colon 12.9%

O=C(Nc1cccc(-n2cc(-c3ccncc3)c(-c3ccc(O)c(Cl)c3)n2)c1)c1ccc(Cl)c(Cl)c1
inactive: BT-549 breast 68.5% | MDA-MB-435 melanoma 47.2% | SW-620 colon 28.2% | MCF7 breast 35.5% | HCT-116 colon 44.4% | HCC-2998 colon 54.3% | KM12 colon 43.9%

COc1cc(OC)cc(-c2cncn2-c2ccc(-c3nc4cc(OC)cc(OC)c4s3)cc2)c1
inactive: BT-549 breast 46.6% | SW-620 colon 48.2% | MCF7 breast 20.9% | HCT-116 colon 36.8% | HCC-2998 colon 70.2% | KM12 colon 38.5%
active: MDA-MB-435 melanoma -16.3%

COc1ccc2c(c1)O/C(=C\c1ncc([N+](=O)[O-])n1C)C2=O
active: BT-549 breast -36.8% | MDA-MB-435 melanoma -78.1% | SW-620 colon -20.8% | MCF7 breast 1.94% | HCT-116 colon 0.959% | HCC-2998 colon -58.8% | KM12 colon -37.7%

COc1cc(Cl)cc(-c2nn(-c3cccc(NC(=O)Nc4cc(C(F)(F)F)cc(C(F)(F)F)c4)c3)cc2-c2ccncc2)c1
active: BT-549 breast 6.61% | MDA-MB-435 melanoma -19.5% | SW-620 colon 7.18% | MCF7 breast 3.81% | HCT-116 colon -4.6% | HCC-2998 colon 9.5%
inactive: KM12 colon 12.2%

O=C(Nc1cccc(-n2cc(-c3ccncc3)c(-c3ccc(O)c(Cl)c3)n2)c1)c1cc(C(F)(F)F)cc(C(F)(F)F)c1
inactive: BT-549 breast 79.7% | MDA-MB-435 melanoma 52% | SW-620 colon 67.7% | MCF7 breast 27.3% | HCT-116 colon 44.1% | HCC-2998 colon 33.3% | KM12 colon 27.1%

COC(=O)c1c(-c2ccccc2)csc1NC(=O)c1c(-c2ccccc2)noc1C
active: HCT-116 colon 6%
inactive: BT-549 breast 59.2% | MDA-MB-435 melanoma 32.7% | SW-620 colon 19.4% | MCF7 breast 24.6% | HCC-2998 colon 63.5% | KM12 colon 27.9%

Nc1ccc2c(c1)Cc1cc(N)c(Br)cc1-2
inactive: BT-549 breast 94.4% | MDA-MB-435 melanoma 102% | SW-620 colon 108% | MCF7 breast 51.4% | HCT-116 colon 101% | HCC-2998 colon 80.8% | KM12 colon 99.6%

CC1=C(N2CCOCC2)C(N2CCOCC2)=C(C)C(=O)C1=O
inactive: BT-549 breast 110% | MDA-MB-435 melanoma 103% | SW-620 colon 105% | MCF7 breast 92.5% | HCT-116 colon 108% | HCC-2998 colon 109% | KM12 colon 105%

Cc1c(Cl)cccc1NC(=O)c1sc2nc3c(cc2c1N)C(=O)CCC3
inactive: BT-549 breast 49.9% | SW-620 colon 18.3% | MCF7 breast 13.5% | HCT-116 colon 14.3% | HCC-2998 colon 25.8% | KM12 colon 11.1%
active: MDA-MB-435 melanoma -43.6%

CCOC(=O)c1ccoc1
inactive: BT-549 breast 98.4% | MDA-MB-435 melanoma 107% | SW-620 colon 100% | MCF7 breast 95.1% | HCT-116 colon 97.1% | HCC-2998 colon 113% | KM12 colon 104%

CN(C)CCOc1nc2ccccc2c2c1-c1ccc(Cl)cc1C2=O
inactive: BT-549 breast 52.1%
active: MDA-MB-435 melanoma -41.6% | SW-620 colon -60.8% | MCF7 breast -38.7% | HCT-116 colon 1.69% | HCC-2998 colon -53.6% | KM12 colon -45.2%

CC1(C)CCC(=NNC(N)=S)CC1
inactive: BT-549 breast 125% | MDA-MB-435 melanoma 111% | SW-620 colon 105% | MCF7 breast 99.4% | HCT-116 colon 94.6% | HCC-2998 colon 101% | KM12 colon 105%

COc1ccc(-c2nn(-c3cccc(NC(=O)c4ccc(Cl)c(Cl)c4)c3)cc2-c2ccncc2)cc1Cl
inactive: BT-549 breast 95.4% | MDA-MB-435 melanoma 24.8% | SW-620 colon 81.5% | MCF7 breast 72.1% | HCT-116 colon 69.6% | HCC-2998 colon 82% | KM12 colon 55.8%

O=C(CSSCC(=O)c1ccc(Cl)cc1)c1ccc(Cl)cc1
inactive: BT-549 breast 84.9% | MDA-MB-435 melanoma 47.9% | SW-620 colon 51.1% | MCF7 breast 86.7% | HCT-116 colon 35.4% | HCC-2998 colon 63.1% | KM12 colon 44.8%

CN(C)CCS(=O)(=O)CCN(C)C
inactive: BT-549 breast 101% | MDA-MB-435 melanoma 116% | SW-620 colon 94.5% | MCF7 breast 107% | HCT-116 colon 96.9% | HCC-2998 colon 102% | KM12 colon 99.6%

Cc1ccc(NC(=O)NC2CCCCC2)cc1
inactive: BT-549 breast 115% | MDA-MB-435 melanoma 105% | SW-620 colon 108% | MCF7 breast 93.8% | HCT-116 colon 105% | HCC-2998 colon 111% | KM12 colon 101%
